Our source for the Potency values is PubChem BioAssay (Tox21).

Results filed as inconclusive are left out. Active and inactive are the calls of the source. Unless noted, the call rests on the fitted dose curve; in most records, active means well fitted curve in the direction sought with a large enough effect in the repeat runs; inconclusive means weak or mixed curves; inactive means no such curve, though single readings can be large; an effect the other way counts as inactive or inconclusive.

Experiment [1] can be described thus: qHTS assay to identify small molecule antagonists of the estrogen related receptor (ERR) signaling pathway - cell viability counter screen (AID 1224818).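 Further: series mostly up to about 46 µM; viability measured after 17.5 h of compound exposure.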 The gist of the method:
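Multiplexed counter screen to separate cytotoxic compounds from true ERR modulators. ERR cells received DMSO-dissolved compounds after a 6 h pre-incubation, were exposed 17.5 h at 37 C, then assayed with CellTiter-Fluor fluorescence.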
On the technique in general: qHTS replaces the single test concentration by a dilution series.

A short description of experiment [2]: qHTS assay to identify small molecule antagonists of the estrogen related receptor (ERR) signaling pathway (AID 1224819; further: nearly all actives have a fitted effect of over 50% in size; further: potency means the concentration at half of the fitted maximal effect). The method, boiled down: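 Seed ERR cells 2,000/well; rest 6 h at 37 C/5% CO2; pin compounds in DMSO; incubate 18 h at 37 C; add One-Glo; wait 30 min at room temperature; measure luminescence.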
A short description of experiment [3]: qHTS assay to identify small molecule agonists of the estrogen related receptor (ERR) signaling pathway (AID 1224820). The gist of the method:
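Cells: ERR line from NTP, 2,000/well. Pre-incubation 6 h, 37 C/5% CO2. Compound (DMSO) pin transfer, 18 h 37 C. One-Glo, 30 min RT, luminescence.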

For experiment [4], the system named is estrogen-related receptor alpha (ERRalpha) with PGC-1alpha coactivator, human. The experiment in a line: qHTS assay to identify small molecule antagonists of the estrogen related receptor signaling pathway with the pleiotropic PPARgamma coactivator (PGC) (AID 1224821; calls by dose curve;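 further: series mostly up to about 46 µM; lower luminescence signal means antagonism of PGC/ERR signalling; nearly all actives have a fitted effect of over 50% in size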). The method, boiled down:
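Luminescent read-out (One-Glo, 30 min at room temperature) following 18 h treatment of PGC/ERR cells at 37 C with compounds delivered in DMSO. Cells had settled 6 h at 37 C/5% CO2 before dosing.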

Experiment [5] can be described thus: qHTS assay to identify small molecule agonists of the estrogen related receptor signaling pathway with the pleiotropic PPARgamma coactivator (PGC) (AID 1224823). The method, boiled down: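 Steps: plate PGC/ERR cells at 2,000 cells/well; incubate 6 h, 37 C/5% CO2; pin-transfer compounds (DMSO); incubate 18 h, 37 C; add One-Glo; 30 min RT; read luminescence.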

A short description of experiment [6]: qHTS assay to identify small molecule antagonists of the estrogen related receptor signaling pathway with the pleiotropic PPARgamma coactivator (PGC) cell viability counter screen (AID 1224822;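 further: series mostly up to about 46 µM; viability read after 17.5 h compound exposure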). The method, boiled down:
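Cells: PGC/ERR, 2,000/well, 1536-well format. Pre-incubation 6 h, 37 C/5% CO2. Compound exposure 17.5 h, 37 C. Detection: CellTiter-Fluor, 30 min, fluorescence.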

Regarding `O=C(O)CNC(=O)C(CS)Cc1ccccc1` (centres undefined), the Potency result in experiment [1], in experiment [2], in experiment [3], in experiment [4] and in experiment [5] was “inactive” throughout.
With `O=C(O)C1CCNCC1`, the Potency result in experiment [1], in experiment [2], in experiment [3], in experiment [4] and in experiment [5] was “inactive” each time.
Regarding `Cn1c(=O)c2[nH]c(-c3ccc(S(=O)(=O)O)cc3)nc2n(C)c1=O`, the Potency entry in experiment [1], in experiment [2], in experiment [3], in experiment [6] and in experiment [5] was “inactive” in each case.
For the compound `N[C@@H](CCC(=O)N[C@H](CSN=O)C(=O)NCC(=O)O)C(=O)O`, the Potency result in experiment [1], in experiment [2], in experiment [3], in experiment [6] and in experiment [5] was “inactive” each time.
With `NCCCC(=O)O`, the Potency entry in experiment [1], in experiment [2], in experiment [3], in experiment [4] and in experiment [5] was “inactive” in each case.
`OC[C@H]1O[C@H](n2cnc3c(N[C@H]4CCC[C@@H]4O)ncnc32)[C@H](O)[C@@H]1O`: the Potency result in experiment [1], in experiment [2], in experiment [3] and in experiment [6] was “inactive” each time.
With `N[C@@H](CC(=O)O)C(=O)O`, the Potency result in experiment [1], in experiment [2], in experiment [3], in experiment [6] and in experiment [5] was “inactive” each time.
As to `CNCCc1cnc(CCC(c2ccccc2)c2ccccc2)[nH]1`, the Potency result in experiment [1], in experiment [2], in experiment [3], in experiment [4] and in experiment [5] was “inactive” in each case.
In the case of `NC(N)=NC(N)=Nc1ccccc1`, the Potency result in experiment [1], in experiment [2], in experiment [3], in experiment [6] and in experiment [5] was “inactive” in each case.
On to `O=C(O)CCC(C(=O)O)N1C(=O)c2ccccc2C1=O` (centres undefined), for which the Potency entry in experiment [1], in experiment [2], in experiment [3], in experiment [6] and in experiment [5] was “inactive” each time.
As to `Cc1cc(N)c2ccccc2[n+]1CCCCCCCCCC[n+]1c(C)cc(N)c2ccccc21`, the Potency entry in experiment [1], in experiment [3], in experiment [6] and in experiment [5] was “inactive” throughout. For the same compound, the Potency in experiment [2] was 722 nM (active).
`c1ccc2nc(C3=NCCN3)ccc2c1`: the Potency result in experiment [1], in experiment [2], in experiment [3], in experiment [6] and in experiment [5] was “inactive” in each case.
Regarding `Nc1nc2c(nc(Br)n2C2OC3COP(=O)(O)O[C@@H]3C2O)c(=O)[nH]1` (some centres undefined), the Potency entry in experiment [1], in experiment [2], in experiment [3], in experiment [4] and in experiment [5] was “inactive” throughout.
